Experimental data from PubChem BioAssay AID1053180 (Broad Institute, 2014).
Several values for one entry are separate records, joined by “and”; a condition that tells them apart may be missing. Identical values can stand only once. About 20 (0.2%) of roughly 9,600 compounds were called active.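 How the source made its calls: active means highest normalized replicate activity of 15 or more, or at least half the replicates reach 15 or more; inactive means neither condition met.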 What follows is part of a selection rich in actives, with near analogues and random picks from the rest. The source holds several records for some structures; these can differ, active in one and inactive in another.

assay: Pax4 mRNA upregulation in alpha cells – RT-PCR, mouse alpha TC1 cells, single point, primary screen (AID 1053180); details: Pax4 mRNA qPCR, 6 days, at 10 µM, stronger effect = higher value, 100% = Pax4 plasmid added at qPCR;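 further: Pax4 Ct normalized to GAPDH with activation seen as lower delta delta Ct; plate controls were plate neutral control wells for no effect and Pax4 plasmid positive control for full effect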

| SMILES | activation |
| --- | --- |
| O=C(C[C@H]1CC[C@@H]2[C@H](COC[C@H](O)CN2Cc2ccc3c(c2)OCO3)O1)N1CCCCC1 | 0.002% (inactive) |
| C[C@H](CO)N1C[C@H](C)[C@@H](CN(C)Cc2ccc(-c3ccccc3)cc2)Oc2c(NS(C)(=O)=O)cccc2C1=O | -0.001% (inactive) |
| COc1ccc(C(=O)N2C[C@H]3[C@@H](c4ccccc42)[C@@H](CO)N3C(=O)Cc2ccccn2)cc1 | 0% (inactive) |
| CO[C@H]1CC[C@H]2CCOc3c(C#N)cccc3C(=O)N(C)C[C@H](OC)[C@H](C)C(=O)N(C)C[C@@H]1O2 | -0.0005% (inactive) |
| C/C=C/c1ccc([C@@H]2[C@H](CO)N(C(C)=O)[C@H]2CN(C(C)=O)C2CCCC2)cc1 | 0.004% (inactive) |
| O=C(c1ccc2c(c1)OCO2)N1C[C@@H]2N[C@H](C1)C2c1ccc(/C=C/c2ccccc2)cc1 (stereo partly drawn) | 0.452% (inactive) and 0.1% (inactive) |
| C[C@@H]1CN([C@@H](C)CO)C(=O)CCCn2nncc2CO[C@H]1CN(C)C(=O)c1cc(-c2ccccc2)on1 | 0.0055% (inactive) |
| CCS(=O)(=O)N1Cc2cc(C(=O)NCCOC)nc(-c3cccc(-c4ccncc4)c3)c2[C@H]1CCO | 0% (inactive) |
| C[C@@H]1CN([C@H](C)CO)C(=O)Cc2cc(NC(=O)C3CCCCC3)ccc2O[C@H]1CN(C)Cc1ccc(Cl)c(Cl)c1 | 0.389% (inactive) |
| COc1cccc(-c2cccc(-c3nc(C(=O)Nc4ccc(-c5ccccc5)cc4)cc4c3[C@@H](CCO)N(S(=O)C(C)(C)C)C4)c2)c1 (stereo partly drawn) | 42.4% (active) |
| O=C(C[C@H]1CC[C@@H]2[C@H](COC[C@@H](O)CN2S(=O)(=O)c2cccc(Cl)c2)O1)N1CCOCC1 | 0% (inactive) |
| Cc1nc(N2[C@@H](C#N)[C@@H](c3ccccc3)[C@@H]2CO)sc1C | 0.0005% (inactive) |
| CC(C)[C@@H]1CCc2cnnn2COC[C@H](Cc2ccccc2)NC1=O | -0.0175% (inactive) |
| CO[C@H]1CN(C)C(=O)c2cc(NC(=O)C3CCOCC3)ccc2OC[C@H](C)NC[C@@H]1C | 0.0005% (inactive) |
| CN(C[C@@H]1[C@@H](c2ccccc2)[C@H](CO)N1CC1CC1)C(=O)c1ccc(F)cc1 | -0.002% (inactive) |
| COc1ccc2c3c(n(C)c2c1)[C@@H](CO)NCC31CCN(CC2CCCCC2)CC1 | 0.027% (inactive) |
| CC(C)(O)C#Cc1ccc([C@H]2[C@H]3CN(S(C)(=O)=O)CCCCN3[C@H]2CO)cc1 | 0.0005% (inactive) |
| O=C(C[C@H]1CC[C@H]2[C@@H](COC[C@H](O)CN2Cc2ccc3c(c2)OCO3)O1)N1CCCCC1 | 0.0435% (inactive) |
| C[C@@H]1CCCCO[C@H](CN(C)C(=O)c2ccncc2)[C@H](C)CN([C@H](C)CO)C(=O)c2cc(NS(=O)(=O)c3cccs3)ccc2O1 | 0.001% (inactive) |
| CC(C)NC(=O)Nc1ccc2c(c1)C(=O)N([C@H](C)CO)C[C@H](C)[C@@H](CN(C)C(=O)C1CCCCC1)OCCCC[C@H](C)O2 | -0.0015% (inactive) |
| CNC[C@H]1OCc2cn(nn2)CCCC(=O)N([C@@H](C)CO)C[C@H]1C | 0.005% (inactive) |

| SMILES | activation |
| --- | --- |
| CCN1CC(=O)N2[C@@H](CO)[C@H](c3ccc(Br)cc3)[C@@H]2C1 | 0% (inactive) |
| O=C(C[C@@H]1CC[C@H](NC(=O)c2ccc3c(c2)OCO3)[C@@H](CO)O1)NCc1ccc(Oc2ccccc2)cc1 | 0.006% (inactive) |
| COc1ccc(S(=O)(=O)Nc2ccc3c(c2)CC(=O)N([C@H](C)CO)C[C@@H](C)[C@@H](CN(C)Cc2ccc(C(=O)Nc4ccccc4N)cc2)O3)cc1 | 0.03% (inactive) |
| COCC(=O)Nc1ccc2c(c1)[C@H]1C[C@@H](CC(=O)N[C@@H](C)c3ccccc3)O[C@@H](CO)[C@H]1O2 | 0.004% (inactive) |
| CCS(=O)(=O)Nc1ccc2c(c1)C(=O)N(C)[C@@H]1CC[C@H](CC(=O)NC3CCCCC3)O[C@@H]1CO2 | 0% (inactive) |
| CCC(=O)N1CC2(C1)CN(C(=O)c1cnccn1)[C@@H](CO)c1c2c2ccc(OC)cc2n1C | 0.0005% (inactive) |
| COc1ccc(-c2ccc(C3[C@@H]4CN(S(=O)(=O)c5ccccc5C)C[C@H]3N4)cc2)cc1 (stereo partly drawn) | 0.369% (inactive) and 0.0145% (inactive) |
| COc1cccc(C#Cc2ccc([C@H]3[C@H](CO)N4C(=O)CN(C(=O)Cc5cccnc5)C[C@@H]34)cc2)c1 | 0% (inactive) |
| O=C(C1CCOCC1)N1CC(=O)N2[C@H](C1)[C@@H](c1ccc(-c3cccnc3)cc1)[C@@H]2CO | 0% (inactive) |
| O=C(Cc1ccccc1)N1CC[C@@H]2[C@@H](CO)Nc3ccc(C#Cc4cccc(F)c4)cc3[C@@H]21 | 0.0035% (inactive) |
| COc1ccc(S(=O)(=O)Nc2ccc3c(c2)CC(=O)N([C@H](C)CO)C[C@H](C)[C@H](CN(C)Cc2ccc(C(=O)Nc4ccccc4N)cc2)O3)cc1 | 15.1% (active) |
| O=C(C[C@@H]1C[C@@H]2c3cc(NS(=O)(=O)c4ccc(F)cc4)ccc3O[C@@H]2[C@@H](CO)O1)N1CCc2ccccc2C1 | 0.011% (inactive) |
| CO[C@H]1CC[C@@H]2CCOc3ccc(C#N)cc3C(=O)N(C)[C@H](C)C(=O)N(C)C[C@@H]1O2 | 0.001% (inactive) |
| O=C(C[C@@H]1CC[C@@H]2[C@H](COC[C@@H](O)CN2CCC(F)(F)F)O1)NCc1ccc2c(c1)OCO2 | -0.005% (inactive) |
| COc1ccc2c3c(n(C)c2c1)[C@H](CO)N(CC1CC1)CC31CN(C(=O)c2ccc3c(c2)OCO3)C1 | 0.0045% (inactive) |
| COc1ccc(S(=O)(=O)N(C)C[C@@H]2Oc3c(NC(=O)c4nc5ccccc5s4)cccc3C(=O)N([C@@H](C)CO)C[C@@H]2C)cc1 | -0.002% (inactive) |
| C[C@H]1CN([C@@H](C)CO)C(=O)Cc2cc(NC(=O)C3CCCCC3)ccc2O[C@H]1CN(C)Cc1ccc(Cl)c(Cl)c1 | 0.106% (inactive) |
| CC(C)CN(C[C@H]1N[C@H](CO)[C@@H]1c1ccccc1)C(=O)C1CCCCC1 | 0% (inactive) |
| Cc1nn(C)cc1NC(=O)C[C@@H]1CC[C@@H]2[C@H](COc3ccc(NC(=O)c4cccc(F)c4)cc3C(=O)N2C)O1 | 0.0015% (inactive) |
| COc1cccc(-c2ccc3c(c2)[C@@H]2[C@@H](CCN2S(=O)(=O)C2=NC(C)C=N2)[C@H](CO)N3C)c1 (stereo partly drawn) | 0.001% (inactive) |
| O=C(CN1CCOCC1)N[C@@H]1CC[C@@H](CCn2cc(C3CC3)nn2)O[C@@H]1CO | 0.0035% (inactive) |

| SMILES | activation |
| --- | --- |
| CCS(=O)(=O)Nc1ccc2c(c1)C(=O)N(C)C[C@H](OC)[C@@H](C)CN(C(=O)c1ccc3c(c1)OCO3)[C@@H](C)CO2 | 0% (inactive) |
| O=C(C[C@H]1C[C@H]2c3cc(NS(=O)(=O)c4ccccc4)ccc3O[C@H]2[C@H](CO)O1)N1CCOCC1 | 0.0015% (inactive) |
| CN1c2ccc(-c3ccc(C#N)cc3)cc2[C@H]2[C@H](CCN2S(=O)(=O)c2ccc(F)cc2)[C@@H]1CO | 0.036% (inactive) |
| COc1cccc(S(=O)(=O)N[C@H]2CC[C@@H](CC(=O)NC3Cc4ccccc4C3)O[C@@H]2CO)c1 | 0.0015% (inactive) |
| Fc1cccc(-c2ccc(C3[C@@H]4CN(Cc5cncnc5)C[C@H]3N4)cc2)c1 (stereo partly drawn) | 0.047% (inactive) and 0.0125% (inactive) |
| O=C(C[C@@H]1CC[C@H]2[C@@H](COC[C@@H](O)CN2C(=O)Cc2ccccc2)O1)NC1Cc2ccccc2C1 | 0.021% (inactive) |
| CO[C@H]1CN(C)C(=O)c2cc(NC(=O)CC(F)(F)F)ccc2OC[C@@H](C)N(CC2CC2)C[C@@H]1C | -0.0005% (inactive) |
| Cn1cnc(S(=O)(=O)N[C@H]2CC[C@H](CC(=O)NCC3CCCCC3)O[C@@H]2CO)c1 | -0.0005% (inactive) |
| Cc1ccccc1S(=O)(=O)N1C[C@@H]2N[C@H](C1)C2c1ccc(-c2cccc(C#N)c2)cc1 (stereo partly drawn) | 0.966% (inactive) and 11.5% (active) |
| CO[C@H](CN(C)Cc1ccc2c(c1)OCO2)[C@H](C)CN(C(=O)Nc1ccc(F)cc1)[C@H](C)CO | 0.0005% (inactive) |
| O=C(C[C@H]1CC[C@H]2[C@@H](COC[C@@H](O)CN2S(=O)(=O)c2ccc(F)cc2)O1)NCCN1CCCCC1 | 0.003% (inactive) |
| CO[C@H]1CC[C@@H]2CCOc3c(C#N)cccc3C(=O)N(C)C[C@@H](OC)[C@@H](C)C(=O)N(C)C[C@H]1O2 | -0.0005% (inactive) |
| CNC[C@H]1Oc2cc(C#Cc3ccccc3OC)ccc2S(=O)(=O)N([C@@H](C)CO)C[C@@H]1C | 0.371% (inactive) |
| O=C(C[C@@H]1C[C@H]2c3cc(NC(=O)NC4CCCC4)ccc3O[C@H]2[C@H](CO)O1)NCc1ccccc1F | 0.02% (inactive) |
| COc1ccc(CN2[C@@H]3CN(C(=O)NC(C)C)c4ccccc4[C@@H]3[C@@H]2CO)cc1 | -0.0005% (inactive) |
| COc1ccccc1S(=O)(=O)N(C)C[C@@H]1OCc2cn(nn2)CCCC(=O)N([C@H](C)CO)C[C@H]1C | 0.001% (inactive) |
| C[C@H](NC(=O)C[C@@H]1C=C[C@H](NC(=O)c2cccnc2)[C@@H](CO)O1)c1ccccc1 | 0.001% (inactive) |
| Fc1cccc(CN2C[C@@H]3N[C@H](C2)C3c2ccc(/C=C/c3ccccc3)cc2)c1 (stereo partly drawn) | 3.54% (inactive) and 8.86% (active) |
| Cc1ccc(S(=O)(=O)Nc2cccc3c2O[C@@H](CN(C)C(=O)Nc2ccc(C(F)(F)F)cc2)[C@@H](C)CN([C@H](C)CO)C3=O)cc1 | 0.002% (inactive) |
| N#Cc1cccc(-c2ccc(C3[C@@H]4CNC[C@H]3N4)cc2)c1 (stereo partly drawn) | 0.0045% (inactive) |
| O=C(C[C@@H]1C[C@@H]2c3cc(NS(=O)(=O)c4ccccc4)ccc3O[C@@H]2[C@H](CO)O1)NCC(F)(F)F | 0.001% (inactive) |
